Consider 9 molecules from PubChem BioAssay (Tox21).

Experiment [1] in a line: qHTS assay to identify small molecule antagonists of the sonic hedgehog signaling (Shh) pathway (AID 1259369; calls by dose curve; further: nearly all actives have a fitted effect of over 45% in size; further: potency means the concentration at half of the fitted maximal effect). An outline of the steps:
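Conditioned medium drives Shh signalling in 3T3Gli1-Luc cells; compounds in DMSO co-applied, 24hr at 37 C, then luciferase luminescence.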

A short description of experiment [2]: qHTS assay to identify small molecule agonists of the estrogen receptor beta (ER-beta) signaling pathway - cell viability counter screen (AID 1259380). Further: nearly all actives have a fitted effect of over 30% in size. Further: potency means the concentration at half of the fitted maximal effect. An outline of the steps: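 Cells used were ER-beta-UAS-bla HEK293T in medium with 2% charcoal-stripped FBS. They were treated for 16 hr at 37C. Viability came from CellTiter-Glo luminescence.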
On the technique in general: In qHTS, concentration-response curves come from the screen itself.

The target of experiment [3] is Androgen receptor (Homo sapiens) (UniProt P10275). Briefly: qHTS assay to identify small molecule agonists of the androgen receptor (AR) signaling pathway in the presence of an antagonist (AID 1259381; calls by dose curve; further: nearly all actives have a fitted effect of over 15% in size). An outline of the steps: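 Using human MDA-kb2 cells with an MMTV promoter–luciferase construct (AR and GR response elements), agonist activity is scored under 3.0uM nilutamide (final) co-treatment; 16hr incubation, 37C, luminescence readout via ONE-Glo.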

The nature of experiment [4]: qHTS assay to identify small molecule agonists or antagonists of the thyroid stimulating hormone receptor (TSHR) signaling pathway - wild type cell line counter screen (AID 1259384; calls by dose curve). The procedure, abridged:
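Wild-type HEK293 cells were plated 18 h at 37 C/5% CO2, pin-dosed with compound plus Ro20-1724 medium, held 30 min at room temperature, then given cAMP-d2 and anti-cAMP-cryptate; fluorescence was read after 1 h. Fifteen concentrations, triplicate.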

The target of experiment [5] is Progesterone receptor (Homo sapiens) (UniProt P06401). Nature of the experiment: qHTS assay to identify small molecule antagonists of the progesterone receptor (PR) signaling pathway (AID 1346795; active means well fitted inhibition curve with a large enough effect in the signal ratio in the repeat runs, not every such curve was filed as active; the % refers to the signal ratio; further: potency means the concentration at half of the fitted maximal effect). An outline of the steps:
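Antagonist mode: compounds tested against 1 nM (final) promegestone stimulation in HEK293T cells expressing PR-UAS-bla reporter, 16 hr at 37C, 5% CO2; beta-lactamase activity detected via B/G FRET substrate after 2 hr at room temperature.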

A short description of experiment [6]: qHTS assay to identify small molecule antagonists of the TGF-beta/Smad signaling pathway - cell viability counter screen (AID 1346824). Further: nearly all actives have a fitted effect of over 50% in size. The procedure, abridged: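 SBE-bla HEK 293T cells were plated overnight at 37 C, then given compounds in DMSO plus TGF-beta1 (added as 0.25 ng/mL solution) for 5 hr. After the bla read, CellTiter-Glo was added to the same wells and luminescence read after 30 min at room temperature.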

A short description of experiment [7]: qHTS assay to identify small molecule agonists of the TGF-beta/Smad signaling pathway - cell viability counter screen (AID 1346829). Further: top concentration of the series differs between compounds; nearly all actives have a fitted effect of over 45% in size. An outline of the steps: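 SBE-bla HEK 293T cells plated overnight, compound exposure 5 hr at 37 C. Viability read in the same wells by CellTiter-Glo luminescence after 30 min at room temperature, following the beta-lactamase read.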

Experiment [8] has as its target Thyrotropin-releasing hormone receptor (Homo sapiens) (UniProt P34981). Briefly: qHTS assay to identify small molecule antagonists of the thyrotropin-releasing hormone receptor (TRHR) signaling pathway (AID 1346877; active means well fitted inhibition curve with a large enough effect in the repeat runs, not every such curve was filed as active; further: series mostly up to about 51 µM). The procedure, abridged: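 Screening used HEK293 cells engineered with TRHR, with a brief 5 min room-temperature compound exposure preceding addition of TRH to 1 nM. The read-out was kinetic calcium-dye fluorescence, concentration-response from 15 doses in triplicate.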

Experiment [9] shares this target. Briefly: qHTS assay to identify small molecule agonists of the thyrotropin-releasing hormone receptor (TRHR) signaling pathway (AID 1346891; calls by dose curve;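 further: HEK293 cells expressing TRHR with calcium dye readout; series mostly up to about 58 µM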). An outline of the steps: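 Cells: TRHR-Hek293, seeded and incubated 18 h. Dye loading: 2 h at 37 °C. Compound added from DMSO stock by pin tool. Read-out: kinetic calcium fluorescence over 3 min.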
For experiment [10], the target named is Estrogen receptor beta (Homo sapiens) (UniProt Q92731). Nature of the experiment: qHTS assay to identify small molecule agonists of the estrogen receptor beta (ER-beta) signaling pathway (AID 1259377; active means well fitted activation curve with a large enough effect in the signal ratio in the repeat runs, not every such curve was filed as active; the % refers to the signal ratio). The procedure, abridged:
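Agonist mode cell assay in GripTite HEK293T cells expressing an ER-beta fusion that drives beta-lactamase from an Upstream Activator Sequence; 16 hr compound exposure at 37C, then 2 h LiveBLAzer B/G FRET substrate at room temperature, fluorescence read-out.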

The target is the same in experiment [11]. Nature of the experiment: qHTS assay to identify small molecule antagonists of the estrogen receptor beta (ER-beta) signaling pathway (AID 1259378; active means well fitted inhibition curve with a large enough effect in the signal ratio in the repeat runs, not every such curve was filed as active; the % refers to the signal ratio). The procedure, abridged:
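ER-beta-UAS-bla HEK293T (GripTite) cells in 2% charcoal-stripped FBS medium were preincubated 6 hr at 37C, dosed with compound, then stimulated with 1 nM E2 (final) for 16 hr; beta-lactamase reporter read by B/G FRET fluorescence after 2 hr substrate loading.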

Experiment [12] can be described thus: qHTS assay to identify small molecule agonists of the androgen receptor (AR) signaling pathway in the presence of an antagonist - cell viability counter screen (AID 1259379).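 Further: MDA-kb2 human breast cancer cells carrying an MMTV luciferase reporter; series mostly up to about 92 µM; nearly all actives have a fitted effect of over 25% in size.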 The procedure, abridged: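 A CellTiter-Fluor read-out measured viability of MDA-kb2 reporter cells (MMTV promoter with AR and GR response elements). Treatment: nilutamide 3.0uM final with compounds at 15 concentrations, 16 hr, 37C, 0% CO2.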

Experiment [13] can be described thus: qHTS assay to identify small molecule antagonists of the estrogen receptor beta (ER-beta) signaling pathway - cell viability counter screen (AID 1259382). Further: nearly all actives have a fitted effect of over 55% in size. Further: potency means the concentration at half of the fitted maximal effect. The procedure, abridged: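 Agonist-stimulated (1nM E2) ER-beta-UAS-bla HEK293T cells are incubated with library compounds for 16 hr at 37C. Cell viability is then assessed in the reporter-assay wells by adding CellTiter-Glo and reading luminescence after 30 min.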

For experiment [14], the target named is Estrogen receptor (Homo sapiens) (UniProt P03372). Nature of the experiment: qHTS assay to identify small molecule agonists of the estrogen receptor alpha (ER-alpha) signaling pathway in the presence of an antagonist (AID 1259383; calls by dose curve; further: top concentration of the series differs between compounds; nearly all actives have a fitted effect of over 15% in size). The procedure, abridged: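 Using VM7Luc4E2 cells seeded 24hr before treatment, antagonist ICI-182,780 (10.0nM final) was added, followed by compounds at 15 concentrations. Plates incubated 22hr; ONE-Glo luminescence quantified reporter activity.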

The target in experiment [15] is Thyrotropin receptor (Homo sapiens) (UniProt P16473). Nature of the experiment: qHTS assay to identify small molecule antagonists of the thyroid stimulating hormone receptor (TSHR) signaling pathway (AID 1259385; calls by dose curve; further: nearly all actives have a fitted effect of over 20% in size; further: potency means the concentration at half of the fitted maximal effect). An outline of the steps: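 TSHR-HEK293 cells were plated and held 18 h at 37C/5% CO2, then given compound plus Ro20-1724 and stimulated with TSH at 1.5 ng/mL final. After 30 min at room temperature, cAMP was detected with cAMP-d2/anti-cAMP-cryptate (1 h) by fluorescence.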

Experiment [16] addresses Progesterone receptor (Homo sapiens) (UniProt P06401). Briefly: qHTS assay to identify small molecule agonists of the progesterone receptor (PR) signaling pathway (AID 1346784; calls by dose curve; further: nearly all actives have a fitted effect of over 30% in size). An outline of the steps:
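Cells (PR-UAS-bla HEK 293T, GripTite) were plated in assay medium containing 2% charcoal-stripped FBS and incubated 6 hr. Test compounds in DMSO were added for 16 hr at 37C. FRET substrate was then loaded for 2 hr at room temperature before fluorescence reading.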

A short description of experiment [17]: qHTS assay to identify small molecule antagonists of the progesterone receptor (PR) signaling pathway - cell viability counter screen (AID 1346798). Further: nearly all actives have a fitted effect of over 50% in size. Further: potency means the concentration at half of the fitted maximal effect. The procedure, abridged: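 Counter screen for cytotoxicity: viability of PR-UAS-bla HEK293T cells was measured with CellTiter-Glo luminescence following 16 hr compound exposure in the presence of R5020.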
The nature of experiment [18]: qHTS assay to identify small molecule agonists of the progesterone receptor (PR) signaling pathway - cell viability counter screen (AID 1346799; calls by dose curve; further: nearly all actives have a fitted effect of over 45% in size; further: potency means the concentration at half of the fitted maximal effect). The procedure, abridged: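 Cells (PR-UAS-bla HEK293T) are plated at 3,000/well in 2% charcoal-stripped FBS medium, rested 6 hr, dosed and incubated 16 hr at 37C. CellTiter-Glo is then added and luminescence measured after 30 min at room temperature.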

Experiment [19] can be described thus: qHTS assay to identify small molecule agonists of the TGF-beta/Smad signaling pathway (AID 1346859; active means well fitted activation curve with a large enough effect in the signal ratio in the repeat runs, not every such curve was filed as active; the % refers to the signal ratio; further: series mostly up to about 77 µM). The procedure, abridged:
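Reporter line: HEK 293T with stably integrated SBE-controlled beta-lactamase. Compound exposure lasts 5 hr at 37 C and 5% CO2; substrate loading follows for 2 hr at room temperature, with emission read at 460 and 530 nm.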

The nature of experiment [20]: qHTS assay to identify small molecule agonists of the estrogen receptor alpha (ER-alpha) signaling pathway in the presence of an antagonist - cell viability counter screen (AID 1259386).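 Further: series mostly up to about 92 µM; cells exposed to compounds for 22 h at 37 °C before the viability read; nearly all actives have a fitted effect of over 30% in size.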 The procedure, abridged: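 ICI-182,780 at 10.0nM final accompanies the compound titration (15 concentrations, 22hr, 37C) on VM7Luc4E2 cells. The CellTiter-Fluor fluorescence readout runs in the same wells as the luciferase assay.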

Results filed as inconclusive are left out. Active and inactive are the calls of the source. Unless noted, the call rests on the fitted dose curve; in most records, active means well fitted curve in the direction sought with a large enough effect in the repeat runs; inconclusive means weak or mixed curves; inactive means no such curve, though single readings can be large; an effect the other way counts as inactive or inconclusive.

Estrogen receptor beta (Homo sapiens), sequence (Q92731 whole entry, looked up, the tested form may be a part): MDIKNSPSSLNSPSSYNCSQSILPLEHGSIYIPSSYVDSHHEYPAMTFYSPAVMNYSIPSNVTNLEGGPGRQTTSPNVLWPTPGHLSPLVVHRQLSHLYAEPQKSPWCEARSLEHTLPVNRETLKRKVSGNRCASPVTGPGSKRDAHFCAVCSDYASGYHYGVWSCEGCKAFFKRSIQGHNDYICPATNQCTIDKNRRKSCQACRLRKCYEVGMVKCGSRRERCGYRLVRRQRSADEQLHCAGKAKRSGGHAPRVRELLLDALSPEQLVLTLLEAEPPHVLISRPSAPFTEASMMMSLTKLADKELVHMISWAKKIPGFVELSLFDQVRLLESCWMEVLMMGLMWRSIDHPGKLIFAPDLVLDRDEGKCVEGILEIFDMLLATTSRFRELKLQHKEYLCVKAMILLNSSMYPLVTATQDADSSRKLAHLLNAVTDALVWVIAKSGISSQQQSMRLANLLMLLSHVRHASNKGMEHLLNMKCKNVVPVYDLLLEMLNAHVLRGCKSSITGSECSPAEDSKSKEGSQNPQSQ
Thyrotropin receptor (Homo sapiens), sequence (P16473 whole entry, looked up): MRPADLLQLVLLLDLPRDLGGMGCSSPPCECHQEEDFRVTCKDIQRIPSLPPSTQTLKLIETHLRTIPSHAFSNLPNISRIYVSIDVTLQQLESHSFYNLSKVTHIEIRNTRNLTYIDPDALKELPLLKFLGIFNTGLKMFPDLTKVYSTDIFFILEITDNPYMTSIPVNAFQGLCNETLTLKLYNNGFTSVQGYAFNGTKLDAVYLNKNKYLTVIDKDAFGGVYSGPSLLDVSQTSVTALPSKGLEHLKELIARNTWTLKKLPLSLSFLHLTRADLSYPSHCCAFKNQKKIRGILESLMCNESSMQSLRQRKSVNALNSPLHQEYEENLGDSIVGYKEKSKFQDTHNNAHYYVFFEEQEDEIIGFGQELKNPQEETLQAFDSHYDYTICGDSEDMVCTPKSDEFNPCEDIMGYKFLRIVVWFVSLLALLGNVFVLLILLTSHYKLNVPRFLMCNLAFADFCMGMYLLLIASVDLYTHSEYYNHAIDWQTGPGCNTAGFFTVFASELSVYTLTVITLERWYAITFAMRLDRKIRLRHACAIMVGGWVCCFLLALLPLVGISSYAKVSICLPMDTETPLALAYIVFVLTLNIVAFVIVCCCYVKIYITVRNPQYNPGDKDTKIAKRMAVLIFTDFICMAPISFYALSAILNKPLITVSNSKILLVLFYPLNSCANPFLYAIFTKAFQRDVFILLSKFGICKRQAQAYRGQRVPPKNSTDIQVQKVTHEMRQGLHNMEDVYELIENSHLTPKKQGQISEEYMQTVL
Progesterone receptor (Homo sapiens), sequence (P06401 whole entry, looked up): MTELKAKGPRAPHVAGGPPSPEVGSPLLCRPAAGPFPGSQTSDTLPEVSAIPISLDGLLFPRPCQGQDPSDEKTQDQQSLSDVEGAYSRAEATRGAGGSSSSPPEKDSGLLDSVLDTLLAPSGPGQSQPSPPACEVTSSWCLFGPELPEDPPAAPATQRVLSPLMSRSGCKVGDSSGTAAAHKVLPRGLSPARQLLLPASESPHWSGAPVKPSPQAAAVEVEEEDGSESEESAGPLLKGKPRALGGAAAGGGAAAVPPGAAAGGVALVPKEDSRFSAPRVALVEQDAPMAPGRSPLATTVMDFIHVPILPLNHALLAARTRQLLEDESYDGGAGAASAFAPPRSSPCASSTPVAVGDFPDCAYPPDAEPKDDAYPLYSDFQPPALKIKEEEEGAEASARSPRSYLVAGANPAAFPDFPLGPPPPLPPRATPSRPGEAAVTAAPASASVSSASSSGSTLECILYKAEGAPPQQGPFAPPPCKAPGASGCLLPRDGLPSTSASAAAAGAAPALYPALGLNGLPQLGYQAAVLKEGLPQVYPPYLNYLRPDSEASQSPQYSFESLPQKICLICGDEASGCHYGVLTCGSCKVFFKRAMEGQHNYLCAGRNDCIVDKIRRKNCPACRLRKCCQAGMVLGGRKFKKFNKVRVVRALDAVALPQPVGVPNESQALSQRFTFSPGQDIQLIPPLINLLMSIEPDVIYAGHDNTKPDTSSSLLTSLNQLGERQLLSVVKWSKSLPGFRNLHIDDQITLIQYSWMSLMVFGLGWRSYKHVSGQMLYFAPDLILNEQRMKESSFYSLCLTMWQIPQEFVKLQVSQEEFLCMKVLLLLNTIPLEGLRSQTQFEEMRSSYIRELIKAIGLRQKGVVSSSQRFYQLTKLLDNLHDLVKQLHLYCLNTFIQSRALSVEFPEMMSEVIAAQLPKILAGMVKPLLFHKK
Androgen receptor (Homo sapiens), sequence (P10275 whole entry, looked up): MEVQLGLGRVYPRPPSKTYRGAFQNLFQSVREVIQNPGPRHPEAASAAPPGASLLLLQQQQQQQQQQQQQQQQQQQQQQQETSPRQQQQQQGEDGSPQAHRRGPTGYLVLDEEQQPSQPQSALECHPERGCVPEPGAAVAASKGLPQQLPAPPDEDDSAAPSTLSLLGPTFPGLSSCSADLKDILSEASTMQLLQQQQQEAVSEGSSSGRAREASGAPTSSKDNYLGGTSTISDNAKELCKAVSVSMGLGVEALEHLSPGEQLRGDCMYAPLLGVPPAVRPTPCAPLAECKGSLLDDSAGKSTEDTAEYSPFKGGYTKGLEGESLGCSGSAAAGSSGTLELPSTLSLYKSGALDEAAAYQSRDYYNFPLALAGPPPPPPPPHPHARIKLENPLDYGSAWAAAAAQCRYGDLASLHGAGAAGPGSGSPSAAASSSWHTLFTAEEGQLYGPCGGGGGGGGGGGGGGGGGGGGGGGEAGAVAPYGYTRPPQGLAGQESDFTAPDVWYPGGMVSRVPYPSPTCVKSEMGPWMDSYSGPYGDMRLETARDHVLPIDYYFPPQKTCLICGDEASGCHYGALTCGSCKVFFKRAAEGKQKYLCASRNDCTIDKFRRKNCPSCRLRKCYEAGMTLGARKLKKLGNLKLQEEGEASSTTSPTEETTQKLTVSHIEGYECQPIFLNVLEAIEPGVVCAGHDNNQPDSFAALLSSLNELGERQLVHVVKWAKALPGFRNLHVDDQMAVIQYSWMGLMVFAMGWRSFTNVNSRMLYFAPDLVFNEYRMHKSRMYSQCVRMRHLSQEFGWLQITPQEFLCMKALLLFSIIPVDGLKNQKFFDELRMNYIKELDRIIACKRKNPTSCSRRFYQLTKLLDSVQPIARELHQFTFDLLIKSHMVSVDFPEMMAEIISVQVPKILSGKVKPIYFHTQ
Thyrotropin-releasing hormone receptor (Homo sapiens), sequence (P34981 whole entry, looked up): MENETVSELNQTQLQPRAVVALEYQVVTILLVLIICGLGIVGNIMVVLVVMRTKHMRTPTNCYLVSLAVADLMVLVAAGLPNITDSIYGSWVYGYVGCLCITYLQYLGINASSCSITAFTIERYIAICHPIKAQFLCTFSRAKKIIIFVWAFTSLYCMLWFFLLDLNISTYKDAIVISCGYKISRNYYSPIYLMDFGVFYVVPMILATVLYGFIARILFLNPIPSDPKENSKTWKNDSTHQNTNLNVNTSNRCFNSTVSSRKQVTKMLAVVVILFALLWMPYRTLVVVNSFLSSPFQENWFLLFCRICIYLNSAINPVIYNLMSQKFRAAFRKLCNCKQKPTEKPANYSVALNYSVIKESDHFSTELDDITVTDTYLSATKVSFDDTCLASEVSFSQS
Estrogen receptor (Homo sapiens), sequence (P03372 whole entry, looked up): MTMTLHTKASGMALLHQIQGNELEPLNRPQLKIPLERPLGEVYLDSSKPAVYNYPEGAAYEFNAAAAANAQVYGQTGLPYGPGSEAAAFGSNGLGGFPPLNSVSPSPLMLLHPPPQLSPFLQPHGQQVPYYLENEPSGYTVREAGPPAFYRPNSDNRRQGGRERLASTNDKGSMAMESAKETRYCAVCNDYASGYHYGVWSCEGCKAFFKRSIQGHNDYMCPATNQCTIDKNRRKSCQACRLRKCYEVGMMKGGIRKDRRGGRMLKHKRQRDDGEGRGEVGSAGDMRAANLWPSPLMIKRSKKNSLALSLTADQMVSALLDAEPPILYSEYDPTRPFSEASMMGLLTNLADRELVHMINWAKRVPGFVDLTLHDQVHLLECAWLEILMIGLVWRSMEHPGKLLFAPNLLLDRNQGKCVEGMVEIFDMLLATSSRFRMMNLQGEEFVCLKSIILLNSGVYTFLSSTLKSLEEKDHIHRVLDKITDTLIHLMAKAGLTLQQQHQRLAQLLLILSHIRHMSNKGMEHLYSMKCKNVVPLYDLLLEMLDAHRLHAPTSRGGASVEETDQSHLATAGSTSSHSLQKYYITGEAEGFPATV

With `Fc1ccccc1[C@@H](F)COC1CCC(Nc2ncnc3[nH]ncc23)CC1` (some centres not stated), the Potency in experiment [1] was 12.2 µM (active); in experiment [2] it was 68.6 µM (active); in [5], 27.3 µM (active). Besides, the Potency result in experiment [3] and in [9] was “inactive” each time. Besides, the molecule was classed as inactive in experiment [4], in experiment [6], in experiment [7] and in experiment [8].
For the molecule `CC1CC(=O)NN=C1c1ccc(NCC(C)(C)NCC(O)COc2cc(Cl)ccc2C#N)cc1` (configuration not stated), the Potency entry in experiment [10], in experiment [11], in experiment [12], in experiment [13], in experiment [14] and in experiment [15] was “inactive” each time. Besides, the Potency entry in experiment [16], in [5], in [17], in [18] and in experiment [9] was “inactive” each time. Also, the molecule was classed as inactive in [6], in [7], in [19] and in experiment [8].
Turning to `OCCSc1ccccc1`, the Potency entry in [1], in experiment [12], in [14], in experiment [15], in experiment [20] and in experiment [16] was “inactive” throughout. Moreover, the molecule was classed as inactive in experiment [4], in [6], in experiment [7] and in experiment [19].
Take `O=C(O)c1ccccc1NCCc1ccccc1`: the Potency result in experiment [1], in experiment [12], in experiment [3], in [13], in [15] and in experiment [20] was “inactive” each time. The Potency entry in [16], in experiment [5], in experiment [18] and in experiment [9] was “inactive” in each case. For the same molecule, the call in experiment [4], in experiment [6], in [7], in experiment [19] and in experiment [8] was inactive.
As for `CN1CCN(CCCN2c3ccccc3Sc3ccc(S(=O)(=O)N(C)C)cc32)CC1`, the Potency in [1] is 13.3 µM (active); in experiment [13], 23.7 µM (active); in experiment [15], 29.8 µM (active); in [17] it was 13.3 µM (active); in experiment [18], 6.68 µM (active). The Potency result in experiment [12], in experiment [20] and in experiment [16] was “inactive” throughout. The result in experiment [4], in experiment [6], in [7], in [19] and in [8] was inactive.
For `COC(=O)CC(=O)C(C)(C)C`, the Potency result in experiment [1], in experiment [12], in experiment [14], in [15], in experiment [20] and in experiment [16] was “inactive” throughout. Also, the call in experiment [4], in experiment [6], in experiment [7] and in [19] was inactive.
Take `Nc1c(I)cc(I)c(C(=O)N(CCC(=O)O)c2ccccc2)c1I`: the Potency entry in experiment [1], in [12], in experiment [3], in experiment [13], in experiment [20] and in [16] was “inactive” throughout. In addition, the Potency result in experiment [5], in experiment [17], in experiment [18] and in experiment [9] was “inactive” each time. Moreover, the outcome in experiment [6], in [7], in experiment [19] and in [8] was inactive.
Take `CCCCC(CC)CNCC(CC)CCCC` (configuration not stated): the Potency entry in experiment [1], in experiment [12], in experiment [13], in experiment [20], in [16] and in experiment [5] was “inactive” each time. Further, the Potency entry in [17], in experiment [18] and in experiment [9] was “inactive” in each case. The molecule was called inactive in experiment [4], in experiment [6], in experiment [7], in experiment [19] and in experiment [8].
In the case of `O=C1OCCN1/N=C/c1ccc([N+](=O)[O-])o1`, the Potency result in experiment [10], in [11], in experiment [12], in experiment [2], in experiment [13] and in experiment [14] was “inactive” in each case. Besides, the Potency result in experiment [15], in experiment [20], in experiment [16], in experiment [5], in experiment [17] and in [18] was “inactive” in each case. Further, the Potency entry in [9] is “inactive”. The call in experiment [6], in [7], in experiment [19] and in [8] was inactive.
